Data taken from PubChem BioAssay AID2417 (National Center for Advancing Translational Sciences (NCATS), 2010).
Screen size: about 140,000 compounds; about 4,300 (3.1%) were called active. Roughly 21% stayed inconclusive and do not appear here. The full list was thinned out, with actives kept by preference. A number with no mark means an inactive call.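 How the source made its calls: active means readout at or below -70, meaning at least 70% loss of cells showing the perinucleolar compartment, a nuclear body marking cancer cells; inconclusive means readout between -30 and a set limit; inactive means the rest.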

Test: High Content Assay for Compounds that inhibit the Assembly of the Perinucleolar Compartment;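 further: plate controls were DMSO wells for no effect and camptothecin positive control wells for full effect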
Conditions: PC3M PTB-GFP, PNC prevalence imaging, 16 h; at 10 µM; active compounds read low
Procedure, shortened: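 Compounds are pinned in duplicate onto adhered PC3M cells stably expressing GFP-tagged PTB and incubated 16 h at 37 C. Cells are then fixed, nuclei stained with Hoechst, and PNC-positive cells counted.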

Going from `CCCCN1C(=O)CCC(C(=O)O)C1c1ccc(OC)cc1` (stereo not given) to `CCOC(=O)C1C(=O)C=C(c2ccc(OC)cc2)CC1c1ccco1` (stereo not given), the activity change (PNC), negative = inhibition falls from 36.8% to 27.1%.

First: CCN(CC)c1ccc(S(=O)(=O)N2CCOCC2)cc1NC(=O)CSc1cccc[n+]1[O-]
Second: COc1cccc(/C=N/NC(=O)CNC(=O)c2ccc(S(=O)(=O)N3CCOCC3)cc2)c1OC
The activity change (PNC), negative = inhibition of the first is lower: 11.8% for the first, 69.9% for the second.

Compared with `O=C(c1cccnc1NCc1ccccc1)N1CCOCC1`, `Cc1cc(C(=O)COc2ccccc2[N+](=O)[O-])c(C)n1-c1cccc(S(=O)(=O)N2CCOCC2)c1` is higher in activity change (PNC), negative = inhibition: 40.9% for the first, 101% for the second.

First: Cc1nc(NCCN)c(C#N)c2c1COC(C)(C)C2
Second: Cc1cc(O)ccc1NC1=CC(=O)CC(C)(C)C1
The activity change (PNC), negative = inhibition of the first is higher: 32.5% for the first, -15.4% for the second.

Going from `S=C(NCc1ccc(Cl)cc1)NC1CCCCC1` to `COc1ccc(CCNC(=O)COC(=O)C2CCCCC2)cc1`, the activity change (PNC), negative = inhibition rises from 32.1% to 43.3%.

Compared with `COc1ccc(S(=O)(=O)N2CCC(C(=O)N3CCOCC3)CC2)cc1OC`, `COc1ccc(S(=O)(=O)N2CCN(C(=O)c3cccs3)CC2)cc1OC` is lower in activity change (PNC), negative = inhibition: -7.88% for the first, -15.3% for the second.

First: C=CCNC(=O)/C(=C\c1cccc([N+](=O)[O-])c1)NC(=O)c1ccccc1
Second: C/C(Cc1ccccc1)=N\NC(=O)CNC(=O)c1cccc(Br)c1
The activity change (PNC), negative = inhibition of the first is higher: 48.8% for the first, 19.9% for the second.

First: O=C(CSc1ncnc2scc(-c3ccccc3)c12)NCc1ccc2c(c1)OCO2
Second: O=C(Nc1ccc2c(c1)OCO2)c1ccc(N2C(=O)c3ccccc3C2=O)cc1
The activity change (PNC), negative = inhibition of the first is higher: 40.3% for the first, -11% for the second.

Compared with `Cc1noc(COc2ccccc2OCC(O)CNC(C)(C)C)n1` (stereo not given), `Cc1nc2ccccc2cc1OCc1ccc(F)cc1` is higher in activity change (PNC), negative = inhibition: -3.16% for the first, 41.2% for the second.

First: Cc1cccc(C)c1NC(=O)C(c1ccccc1)N1CC(=O)Nc2ccccc21 (stereo not given)
Second: Cc1ccc(C)c(NC(=O)CSc2nc3c(oc4ccccc43)c(=O)n2-c2ccccc2)c1
The activity change (PNC), negative = inhibition of the first is higher: 43.2% for the first, -5.79% for the second.

Going from `CCn1c(C(C)NC(=O)c2ccc(C)cc2)n[nH]c1=S` (stereo not given) to `COc1ccc(C(=O)NNS(=O)(=O)c2ccc(C)cc2)cc1`, the activity change (PNC), negative = inhibition falls from 8.92% to -23.7%.

Compared with `Cc1ccc(CC(=O)Nc2ccc(OC(F)F)c(Cl)c2)cc1C`, `Cc1cc(=O)[nH]c(SCc2cc(Cl)ccc2OC(F)F)n1` is lower in activity change (PNC), negative = inhibition: 5.84% for the first, 4.54% for the second.

Going from `N#CC1=C(SCc2ccccc2)NC(=O)C(C#N)C12CCCC2` (stereo not given) to `CCOC(=O)C1C(=O)NCC1c1ccccc1` (stereo not given), the activity change (PNC), negative = inhibition falls from 9.75% to -16.9%.

First: COc1ccnc(Oc2ccccc2)n1
Second: COc1ccc(-n2nnnc2-c2nc3ccccc3s2)cc1
The activity change (PNC), negative = inhibition of the first is lower: -12.4% for the first, -8.45% for the second.

First: C=CCOc1ccc(/C=N/n2cncn2)cc1OC
Second: COc1cc(/C=N/NC(=O)Nc2ccccc2)ccc1OCCOc1ccccc1C
The activity change (PNC), negative = inhibition of the first is higher: 5.24% for the first, -16.5% for the second.

Going from `CCOC(=O)/C=C/C(=O)OCC(=O)NC(c1ccccc1)c1ccccc1` to `CCOC(=O)NN1C(=O)c2ccccc2NC1c1ccccc1O` (stereo not given), the activity change (PNC), negative = inhibition rises from -28.2% to 19.7%.

Going from `COCCOC(=O)C1=C(C)NC(=O)CC1c1cc2c(cc1Br)OCO2` (stereo not given) to `COc1ccc(C(=O)Nc2ccc3c(c2)OCO3)cc1OC`, the activity change (PNC), negative = inhibition falls from 63.3% to 5.14%.

Compared with `COc1ccc(C2CC(=O)Nc3cc(C)c(C)cc32)c(OC)c1OC` (stereo not given), `COc1ccc(-c2noc(-c3cccc(OC)c3OC)n2)cc1OC` is higher in activity change (PNC), negative = inhibition: -26.4% for the first, 7.54% for the second.

First: CCCSc1nc2[nH]ncc2c(=O)[nH]1
Second: Cc1ccc(SCCC(=O)OCC(=O)Nc2ncc(Cl)cc2Cl)cc1
The activity change (PNC), negative = inhibition of the first is higher: 26.1% for the first, -2.97% for the second.

Going from `CC1(C)C2CC=C(/C=N/NC(=O)c3ccc(Cl)cc3)C1C2` (stereo not given) to `CCN(CC)c1ccc(C(=O)N/N=C(\C)c2cccc(OC)c2)cc1`, the activity change (PNC), negative = inhibition rises from 14.2% to 14.7%.

First: CCN(CC(=O)NCCc1ccccc1)S(=O)(=O)c1ccc(C)cc1
Second: Cc1ccc(S(=O)(=O)N(NC2=NS(=O)(=O)c3ccccc32)C(=O)c2ccccc2)cc1
The activity change (PNC), negative = inhibition of the first is lower: -0.956% for the first, 35.5% for the second.

Going from `COc1cc(C(=O)Nc2cc(C(F)(F)F)ccc2N2CCOCC2)ccc1O` to `CCCCC(=O)Nc1ccc(C(=O)Nc2cc(C(F)(F)F)ccc2Cl)cc1`, the activity change (PNC), negative = inhibition falls from 44.6% to 22.8%.

Compared with `Cc1ccccc1N/C(SCc1ccc(Cl)cc1)=C(/C#N)C(N)=O`, `CCC(C)(C(=O)Nc1ccccc1C)N(C(=O)CNC(C)=O)c1ccc(C)cc1` (stereo not given) is lower in activity change (PNC), negative = inhibition: -1.22% for the first, -15.4% for the second.

Compared with `Cc1ccc(Cc2cnc(N)s2)o1`, `Cc1cnc(C(=O)OCC(=O)Nc2ccc(Cl)cc2Cl)cn1` is higher in activity change (PNC), negative = inhibition: -17.8% for the first, 261% for the second.

Going from `O=C(/C=C/c1ccccc1[N+](=O)[O-])NCC1CCCO1` (stereo not given) to `O=S(=O)(NCC1CCCO1)c1cnc(Cl)c(Cl)c1` (stereo not given), the activity change (PNC), negative = inhibition falls from 58.9% to -19.6%.

First: Cc1ccc(SCC(=O)Nc2ccc3c(c2)OCCO3)cc1
Second: Cc1cc(NC(=O)c2cccc(N3C(=O)CCC3=O)c2)no1
The activity change (PNC), negative = inhibition of the first is higher: 36.7% for the first, -7.91% for the second.

Compared with `OCCNCCOc1ccc(Cl)c(Cl)c1`, `CCCN=C1NC(=O)C(CC(=O)NCCc2ccc(OC)c(OC)c2)S1` (stereo not given) is higher in activity change (PNC), negative = inhibition: 32.5% for the first, 58.6% for the second.

First: CN(C)/C(=N\OC(=O)c1ccccc1)c1nonc1N
Second: CC(C)=C(NC(=O)c1ccccc1)C(=O)N/N=C(\C)c1ccccc1O
The activity change (PNC), negative = inhibition of the first is lower: 6.05% for the first, 6.63% for the second.

Compared with `Cc1cc(N2CCOCC2)nc(-c2ccc(Br)cc2)n1`, `Cc1ccc(-c2nc(CS(=O)CC(=O)N3CCN(c4ncccn4)CC3)c(C)o2)cc1` (stereo not given) is higher in activity change (PNC), negative = inhibition: -19.2% for the first, 11.5% for the second.

First: CCOc1nc(-c2ccc(OC)cc2)ccc1-c1noc(-c2cc(OC)c(OC)c(OC)c2)n1
Second: CCOc1cccc(-c2nnc3sc(COc4ccc(OC)cc4)nn23)c1
The activity change (PNC), negative = inhibition of the first is higher: -17.5% for the first, -29.7% for the second.

Going from `N#CCCN1CCN(S(=O)(=O)c2ccc(S(=O)(=O)N3CCCC3)cc2)CC1` to `N#CCCN1CCN(S(=O)(=O)c2ccc(S(=O)(=O)NC3CC3)cc2)CC1`, the activity change (PNC), negative = inhibition rises from -15% to -11.6%.

First: CC(=O)Nc1cccc(/C(C)=N/NC(=O)c2ccccc2Cl)c1
Second: O=C(OCC(=O)c1c[nH]c2ccccc12)c1cccc(O)c1
The activity change (PNC), negative = inhibition of the first is lower: 5.62% for the first, 49.4% for the second.

Compared with `Cc1onc(-c2ccccc2Cl)c1C(=O)NCCn1ccc2ccccc21`, `COc1ccc(-c2nc(CS(=O)CC(=O)NCc3ccccn3)c(C)o2)cc1` (stereo not given) is lower in activity change (PNC), negative = inhibition: -12.7% for the first, -19.8% for the second.

First: CSCCC(Nc1ccc(S(=O)(=O)N2CCOCC2)cc1[N+](=O)[O-])C(=O)OCC(=O)N(C(C)C)C(C)C (stereo not given)
Second: CCOC(=O)c1c(C)n(C)c2ccc(OC)c(NS(=O)(=O)CC)c12
The activity change (PNC), negative = inhibition of the first is lower: -25.5% for the first, -8.82% for the second.

First: CSc1ccc(/C=C/C(=O)NC23CC4CC(CC(C4)C2)C3)cc1
Second: Cc1cccc(N2CCN(C(=O)/C=C/c3ccco3)CC2)c1C
The activity change (PNC), negative = inhibition of the first is lower: 11.8% for the first, 16.7% for the second.

First: CCOC(=O)c1c(NC(=O)Cn2nc(C(F)(F)F)cc2C)sc2c1CCC2
Second: COc1ccccc1NC(=O)c1ccc2nc(N3C(=O)CCC3=O)sc2c1
The activity change (PNC), negative = inhibition of the first is lower: 36.1% for the first, 133% for the second.

Compared with `CN1CCN(C(=O)/C(=C\c2cccs2)NC(=O)c2cccs2)CC1`, `CO/N=C/c1ccc(N2CCN(C(=O)c3cccc(Cl)c3)CC2)c([N+](=O)[O-])c1` is higher in activity change (PNC), negative = inhibition: 0.966% for the first, 77.9% for the second.

Going from `COc1cc2c(cc1/C=C1/NC(=O)N(c3ccccc3)C1=O)OCO2` to `COc1ccc2c(-c3ccccc3)cc(SCC(=O)N(C)C3CCS(=O)(=O)C3)nc2c1` (stereo not given), the activity change (PNC), negative = inhibition rises from -20.8% to 46.3%.

Work on `O=[N+]([O-])c1ccc(N2CCNCC2)cc1NCc1cccnc1` yielded an activity change (PNC), negative = inhibition of 59.2%.

In the case of `Cc1nc(NCc2ccccc2)c(C(N)=O)c2c1COC(C)(C)C2`, the activity change (PNC), negative = inhibition is reported as -122% (active).
In the case of `COc1ccc(S(=O)(=O)N2CCC(C(=O)N3CCc4ccccc4C3)CC2)cc1OC`, the activity change (PNC), negative = inhibition is reported as -84.1% (active).
With `Cc1noc(COc2ccccc2OCc2onc(C)c2Cl)c1Cl` the activity change (PNC), negative = inhibition was -100% (active).
In the case of `N#CC1=C(SCc2ccc(C#N)cc2)N=C(N)C(c2nc(-c3ccccc3)cs2)C12CCCCC2` (stereo not given), the activity change (PNC), negative = inhibition is reported as -112% (active).
In the case of `C/C=C/c1ccc(OCCOc2ccc(C=O)cc2OC)c(OC)c1`, the activity change (PNC), negative = inhibition is reported as -108% (active).
With `CCCOc1ccccc1C1CC(=O)Nc2cc3c(cc21)OCO3` (stereo not given) the activity change (PNC), negative = inhibition was -92% (active).
With `Cn1c(=O)n(C)c2cc(C(=O)Nc3ccc4c(c3)OCO4)ccc21` the activity change (PNC), negative = inhibition was -87% (active).
With `CCOC(=O)C1C(=O)NC(N2CCN(c3ccccc3)CC2)=NC1c1ccco1` (stereo not given) the activity change (PNC), negative = inhibition was -90% (active).
For `Cc1ccc(CCC(=O)Nc2ncc(Cc3cc(Cl)ccc3Cl)s2)o1`, the activity change (PNC), negative = inhibition was -88.9% (active).
With `Cc1ccc(-n2c(SCC(=O)Nc3ncc(Cl)cc3Cl)nc3ccccc32)cc1` the activity change (PNC), negative = inhibition was -115% (active).
In the case of `COc1ccc(-c2nc(-c3ccccc3)no2)c(OC)c1`, the activity change (PNC), negative = inhibition is reported as -102% (active).
With `CC(C)(C)c1cc(CN2CCN(CCC#N)CC2)cc(C(C)(C)C)c1O` the activity change (PNC), negative = inhibition was -122% (active).
For `CC(=O)Nc1cccc(/C(C)=N/NC(=O)c2c(-c3ccccc3Cl)noc2C)c1`, the activity change (PNC), negative = inhibition was -109% (active).
For `CCOc1cccc(-n2nnnc2-c2ccc(OC)cc2)c1`, the activity change (PNC), negative = inhibition was -83.5% (active).
In the case of `Cc1ccc(-c2nc(CS(=O)CC(=O)NC3CCCC3)c(C)o2)cc1` (stereo not given), the activity change (PNC), negative = inhibition is reported as -106% (active).
In the case of `CCCCOc1ccc(Cl)cc1CSc1nncn1N`, the activity change (PNC), negative = inhibition is reported as -89.7% (active).
In the case of `O=C(Nc1cccc2cccnc12)c1cccc(N2C(=O)CCC2=O)c1`, the activity change (PNC), negative = inhibition is reported as -100% (active).
With `O=C(/C=C/c1ccc(Cl)cc1)N1CCN(c2ccccc2[N+](=O)[O-])CC1` the activity change (PNC), negative = inhibition was -91.4% (active).
